Assay results: a collection of fitness landscapes (doi:10.1016/j.celrep.2020.107928)
The full ranking holds about 81,000 sequences; the median of “one-hybrid fitness for binding NBS DNA” is about -0.1, and the highest 2% start at about 0.36. This is one part of a sample in which the highest values are shown more often than they occur.

B1: Caulobacter ParB omega fusion; a variant is named by its letters at X, in order, B8GW30 (parent)
chain: MESVVVGEPGMSEGRRGLGRGLSALLGEVDAAPAQAPGEQLGGSREAPIEILQRNPDQPRRTFREEDLEDLSNSIREKGVLQPILVRPSPDTAGEYQIVAGERAWRAAQRAGLKTVPIMVRELDDLAVLEIGIIENVQRADLNVLEEALSYKVLMEKFERTQENIAQTIGKSXSHVANXMRLLXLPDEVQSYLVSGELTAXHARAIAAAADPVALAKQIIEGGLSVRETEALARKAPNLSAGKSKGGRPPRVKDTDTQALESDLSSVLGLDVSIDHRGSTGTLTITYATLEQLDDLCNRLTRGI

Variants of: B1
Experiment: one-hybrid fitness for binding NBS DNA (the Noc-binding site; scaled: cognate 1, non-cognate 0); higher = stronger binding
Conditions: with NBS DNA site
Procedure, shortened: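 Caulobacter ParB libraries with four specificity codons randomised were screened by bacterial one-hybrid selection in the E. coli USO strain, using a HIS3 reporter whose site lies 19 bp from the promoter. Selection ran for 48 hours at 37°C on M9 lacking histidine, with 0.1 mM IPTG and 5 mM 3-AT. Plasmids were Illumina-sequenced before and after selection, three replicate libraries were pooled, and variants with under 10 reads were dropped. Fitness is the log change in each variant's read ratio to wild type, rescaled against the cognate and non-cognate sites.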

| Variant | one-hybrid fitness for binding NBS DNA |
| --- | --- |
| IYTG | ≤ 0.2 |
| QEPT | ≤ 0.2 |
| QKVW | ≤ 0.2 |
| HKNP | ≤ 0.2 |
| NTTN | ≤ 0.2 |
| VWNG | ≤ 0.2 |
| CAIM | ≤ 0.2 |
| PVVW | ≤ 0.2 |
| YKVT | ≤ 0.2 |
| VSTT | ≤ 0.2 |
| QSTT | 0.403 |
| QLTP | ≤ 0.2 |
| QCTT | 0.486 |
| QPTT | ≤ 0.2 |
| QLTS | 0.307 |
| QLTT | 0.393 |
| QITT | 0.314 |
| QMTL | ≤ 0.2 |
| QSTH | ≤ 0.2 |
| QMTT | 0.463 |
| QMTQ | ≤ 0.2 |
| QSTN | ≤ 0.2 |
| LYGT | ≤ 0.2 |
| ACDR | ≤ 0.2 |
| DHGS | ≤ 0.2 |
| GRAP | ≤ 0.2 |

| Variant | one-hybrid fitness for binding NBS DNA |
| --- | --- |
| MVHG | ≤ 0.2 |
| SQHN | ≤ 0.2 |
| QRTT | 0.759 |
| QTTY | 0.301 |
| QATT | 0.379 |
| QNTT | ≤ 0.2 |
| QATD | ≤ 0.2 |
| QKTM | ≤ 0.2 |
| QTTG | ≤ 0.2 |
| QATH | ≤ 0.2 |
| DRTT | ≤ 0.2 |
| QTTT | 0.603 |
| QKTP | ≤ 0.2 |
| QKTT | 0.56 |
| ERNT | ≤ 0.2 |
| SKLS | ≤ 0.2 |
| CYAV | ≤ 0.2 |
| RIEC | ≤ 0.2 |
| GTHW | ≤ 0.2 |
| QHTT | 0.412 |
| QHTY | ≤ 0.2 |
| QHTM | ≤ 0.2 |
| KWAC | ≤ 0.2 |
| TYFR | ≤ 0.2 |
| RRKI | 0.607 |
| RRYI | ≤ 0.2 |

| Variant | one-hybrid fitness for binding NBS DNA |
| --- | --- |
| RRRI | 0.451 |
| RCKI | ≤ 0.2 |
| RRVI | ≤ 0.2 |
| RREI | ≤ 0.2 |
| VLSD | ≤ 0.2 |
| DRYG | ≤ 0.2 |
| SACR | ≤ 0.2 |
| CRNI | ≤ 0.2 |
| ARTS | ≤ 0.2 |
| KRAT | 0.572 |
| DRFT | ≤ 0.2 |
| KCAT | ≤ 0.2 |
| KRAH | ≤ 0.2 |
| KRFT | 0.565 |
| NRFT | ≤ 0.2 |
| ERLC | ≤ 0.2 |
| DGPR | ≤ 0.2 |
| QMHQ | ≤ 0.2 |
| QMET | 0.295 |
| QMHT | 0.497 |
| QMYT | 0.436 |
| QMRT | 0.79 |
| QMCT | 0.339 |
| QMHG | ≤ 0.2 |
| QTLT | 0.527 |
| QMWT | 0.36 |

| Variant | one-hybrid fitness for binding NBS DNA |
| --- | --- |
| QTLK | ≤ 0.2 |
| DMRT | ≤ 0.2 |
| KGMW | ≤ 0.2 |
| IVAT | ≤ 0.2 |
| PGEM | ≤ 0.2 |
| MPVM | ≤ 0.2 |
| GHRC | ≤ 0.2 |
| NPHC | ≤ 0.2 |
| QMAG | ≤ 0.2 |
| QCLT | 0.487 |
| QPLT | ≤ 0.2 |
| QMSF | ≤ 0.2 |
| QMST | 0.457 |
| QSLT | 0.327 |
| QMND | ≤ 0.2 |
| QMDT | 0.345 |
| QMSG | ≤ 0.2 |
| QMAT | 0.505 |
| QMNT | 0.52 |
| QMAF | ≤ 0.2 |
| CHMT | ≤ 0.2 |
| EHDV | ≤ 0.2 |
| SSEQ | ≤ 0.2 |
| GTKR | 0.255 |
| RILE | ≤ 0.2 |
| RWLC | ≤ 0.2 |

| Variant | one-hybrid fitness for binding NBS DNA |
| --- | --- |
| ADHS | ≤ 0.2 |
| SITC | ≤ 0.2 |
| TCAG | ≤ 0.2 |
| QMGL | ≤ 0.2 |
| QMQY | 0.223 |
| QMLT | 0.395 |
| QMPT | 0.312 |
| QMIT | 0.402 |
| QMQF | ≤ 0.2 |
| QMLN | ≤ 0.2 |
| QMLP | ≤ 0.2 |
| QMQT | 0.392 |
| QMGT | 0.447 |
| QMGM | ≤ 0.2 |
| QMIN | ≤ 0.2 |
| HGKF | ≤ 0.2 |
| ARGT | ≤ 0.2 |
| PESN | ≤ 0.2 |
| MRTC | ≤ 0.2 |
| LKVF | ≤ 0.2 |
| YDRK | ≤ 0.2 |
| EANW | ≤ 0.2 |
| QCSS | 0.449 |
| QHSS | 0.37 |
| QPSS | ≤ 0.2 |
| QTSS | 0.522 |

| Variant | one-hybrid fitness for binding NBS DNA |
| --- | --- |
| QHSP | ≤ 0.2 |
| QMSP | ≤ 0.2 |
| QHSH | ≤ 0.2 |
| QTSN | 0.221 |
| QSSS | 0.353 |
| QMSS | 0.376 |
| QTSP | ≤ 0.2 |
| QMSH | ≤ 0.2 |
| NGMI | ≤ 0.2 |
| PSRF | ≤ 0.2 |
| GSQF | ≤ 0.2 |
| RLMM | ≤ 0.2 |
| HSIS | ≤ 0.2 |
| RMRP | ≤ 0.2 |
| RMQF | ≤ 0.2 |
| RMIR | 0.253 |
| RMSN | ≤ 0.2 |
| RMWR | 0.289 |
| RMQG | ≤ 0.2 |
| RMSR | 0.468 |
| RMPR | ≤ 0.2 |
| RMSP | ≤ 0.2 |
| RMYR | 0.424 |
| RMRR | 0.736 |
| RMQR | 0.411 |
